High-throughput results deposited in PubChem by several laboratories.
The list is not random: actives were taken first. Their share in the collection is about 12%.
Arbovirus inh: antivirals against arbovirus infection; arbovirus infection cell-based antiviral screen; inhibition, % at 10 µM; 0.37% of 200,000 active; AID 1251; in the data active = inhibition above about 30%
CHOP inh: CHOP inhibition in unfolded protein response; inhibition, % at 10 µM; 3.8% of 220,000 active; CHO-K1 CHOP-promoter luciferase, tunicamycin-induced, 15-18 h;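 active = compounds that reduced the stress-induced luciferase reporter signal by more than about 70% of percent inhibition, limit read from the data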
WT yeast gro inh: growth inhibition of WT yeast, mitochondrial fusion screen; mitochondrial fusion phenotypic screen, WT strain; 2.1% of 190,000 active; inhibition, % at 10 µM; in the data active = inhibition above about 58%; tested in S. cerevisiae
Lmaj promast: inhibitors of Leishmania major promastigote growth; inhibition, % at 10 µM; 9% of 200,000 active; Leishmania major promastigotes, resazurin fluorescence viability; in the data active = inhibition above about 50%;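 note: promastigotes grown with compound for 44 hours at 28 °C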
A number is an active result; . = inactive; / = no result given.

SMILES	Arbovirus inh	CHOP inh	WT yeast gro inh	Lmaj promast
Cc1cc(C)cc(NC(=O)Nc2ccc(-n3ccc(C(F)(F)F)n3)cc2)c1	/	83.0	/	/
CC1CCN(CC(O)COCCOc2ccc(Br)cc2)CC1 (centres undefined)	.	.	.	82
COc1ccc(-n2ncc3c(NCCN4CCOCC4)ncnc32)cc1	.	.	.	92
O=S(=O)(NCc1cc(-c2ccc(Cl)cc2)no1)c1ccccc1	.	.	.	.
COc1ccc(C(=O)Nc2cccnc2)cc1OC	.	.	.	.
CCN1CCN(CC(O)COc2cccc(OC)c2)CC1 (centres undefined)	.	.	.	.
O=C(O)/C=C/C(=O)NCCc1ccc(Cl)cc1	/	.	/	/
Cc1ccc2nc(-c3ccccc3)cc(C(=O)N3CCc4ccccc4C3)c2c1	.	.	.	.
CCCc1nc2ccc(NC(C)=O)cc2c(=O)n1Cc1ccc(Cl)cc1	.	.	.	83
COc1cccc(-c2csc(NC3OC(=O)c4c3ccc(OC)c4OC)n2)c1 (centres undefined)	/	.	/	/
Cc1ccc(S(=O)(=O)N(C)C)cc1NC(=S)N1CCCCC1CO (centres undefined)	.	.	.	.
COc1ccc(NC(=O)CSc2nc(C)cs2)c(OC)c1	.	.	.	.
C/C(=N\Nc1ncc(Cl)cc1Cl)c1ccccn1	.	.	.	100.5
O=C1/C(=C\c2ccco2)SC(=S)N1C1CCS(=O)(=O)C1 (centres undefined)	/	.	/	/
CCOC(=O)c1ccc(NC(=O)CN(Cc2ccc(Cl)cc2)S(C)(=O)=O)cc1	.	.	.	100
O=C(CCN1CCN(c2ccccc2F)CC1)c1ccc(Br)cc1	.	.	.	83
S=c1[nH]nc(COc2ccccc2)n1/N=C/c1cccnc1	.	.	.	.
CCCn1c(O)c(C=Nc2ccccc2)sc1=S	.	87	.	.
Cc1ccc(NC(=O)CSc2nnc(-c3n[nH]c4ccccc34)n2-c2ccccc2)c(C)c1	.	.	.	53
CCC(=C(c1ccc(OC)cc1)c1ccc(OC)cc1)c1cn(CC(O)CN(CCO)CCO)c2ccccc12 (centres undefined)	.	76	98	69
COc1cc(NC(=O)COC(=O)c2cnccn2)c(C)cc1[N+](=O)[O-]	/	.	/	/
COc1ccc(OC)c(NC(=O)c2cccc(Cn3cc(Br)c([N+](=O)[O-])n3)c2)c1	.	.	.	100
O=C1NC2(CCCCC2)Cc2ccccc21	.	.	.	.
CC(=O)NS(=O)(=O)c1ccc(NC(=O)c2oc3c(Cl)cccc3c2C)cc1	/	.	/	/
COC(=O)C1Cc2ccccc2CN1C(=O)CCl (centres undefined)	.	.	.	.
SMILES	Arbovirus inh	CHOP inh	WT yeast gro inh	Lmaj promast
CCNC(=O)/C(C#N)=C/c1c(N2CCN(Cc3ccc4c(c3)OCO4)CC2)nc2c(C)cccn2c1=O	.	.	.	55
c1ccc2nc(-c3ccncc3)ccc2c1	.	.	.	.
O=C1NC(=O)/C(=C\c2ccccc2OCc2ccc([N+](=O)[O-])cc2)N1	.	.	.	.
CN1C2CCC1/C(=C\c1ccccc1)C(=O)/C2=C\c1ccccc1	.	.	.	94
c1ccc(CCNc2ncnc3c2nnn3Cc2ccccc2)cc1	.	88.9	.	.
c1ccc(OCCN2CCN(Cc3nc(-c4ccc5c(c4)OCO5)no3)CC2)cc1	.	.	.	68.2
Cc1ccc(S(=O)(=O)NC(CC(=O)n2nc(C)cc2C)c2ccccc2)cc1 (centres undefined)	.	80.4	.	.
COc1ccc(CCn2nnnc2C(CC(C)C)N2CCN(c3ncccn3)CC2)cc1OC (centres undefined)	.	.	66	.
CC(C)=CCC/C(C)=C/C=N/NC(=O)c1cccc([N+](=O)[O-])c1	.	89.3	.	.
Cc1ccc2cc(CN(Cc3cccs3)C(=O)c3ccco3)c3nnnn3c2c1C	.	.	58	.
N=C1SCC(=O)N1c1ncc(Cc2cccc(Cl)c2)s1	.	.	.	.
COc1ccc(C(=S)N2CCN(C)CC2)cc1Br	.	.	.	92.3
N#C/C(=C\c1ccccc1)c1nc2ncccc2[nH]1	.	.	.	66
COCCN1CCN(Cc2cn[nH]c2-c2cc3ccccc3o2)CC1	.	.	.	.
O=C(O)CN=C1NC2(CCCCC2)Cc2ccccc21	.	.	.	.
C=CCn1c(O)c(N=NC(=O)c2ccc3c(c2)OCO3)c2ccccc21	.	.	.	.
CC1CC1C(=O)Nc1ccc(-c2ccccc2)cc1 (centres undefined)	.	.	.	51
COC(=O)COc1ccc(S(=O)(=O)Nc2ccc3c(c2)OCO3)cc1Cl	.	.	.	.
Cc1cccc(NC(=O)NCCc2ccc(Cl)cc2)c1	.	.	.	.
Cc1ccc(C(c2nnnn2Cc2cccs2)N2CCN(C(=O)c3ccco3)CC2)cc1 (centres undefined)	.	.	.	58
CCC(CO)Nc1nc2ccc(Cl)cc2c2ccccc12 (centres undefined)	/	.	/	/
CCOc1cc(/C=C2\SC(=N)N(c3nccs3)C2=O)ccc1OCCN1CCOCC1	.	.	.	97
O=C(Nc1ccc2nc3n(c(=O)c2c1)CCCC3)c1cc([N+](=O)[O-])ccc1F	.	.	.	100
Cn1ccnc1SCC(=O)Nc1cc(S(=O)(=O)N2CCOCC2)ccc1Cl	.	.	.	62
Cc1ccc(-c2csc3ncnc(NCCN4CCOCC4)c23)cc1	.	.	.	.
SMILES	Arbovirus inh	CHOP inh	WT yeast gro inh	Lmaj promast
O=C(Nc1ccc(Cl)c(Cl)c1)Nc1ccc(N2CCCC2)c(S(=O)(=O)Nc2ccccc2Cl)c1	.	79	.	99
O=C(COc1ccc(S(=O)(=O)NC2CCCCC2)cc1Cl)Nc1ccc2c(c1)OCO2	.	86	.	.
OCCNCc1cccc(OCc2ccc(Cl)cc2)c1	.	.	.	54
c1cn2cc(-c3ccc4c(c3)OCO4)nc2s1	.	.	79	.
O=C(CSc1nnc(CCc2ccccc2)n1-c1ccc(Cl)cc1)c1ccccc1	.	.	67	.
O=S(=O)(Cc1ccccc1)N1CCN(C/C=C/c2ccccc2)CC1	.	.	.	71
CCNC(=O)NC(=O)C(C)OC(=O)C1CCN(S(=O)(=O)c2ccccc2C(=O)OC)CC1 (centres undefined)	.	.	.	.
COc1ccc(-c2cc(C(=O)NCc3cccs3)no2)cc1	/	.	/	/
O=C1NCCCN1Cc1ccc(F)cc1Cl	.	.	.	.
Cc1cccc(-c2nc3ccccc3c(=O)n2NC(=O)/C=C/c2ccc([N+](=O)[O-])cc2)c1	.	.	.	52
CC(=O)Nc1ccc(S(=O)(=O)N2CCSC2c2ccccc2Cl)cc1 (centres undefined)	.	.	.	64
CCC1(C)Cc2ccccc2-c2nc(NCCCO)[nH]c(=O)c21 (centres undefined)	/	.	/	/
CCCCCOc1ccc(C(=O)C(c2ccccc2)N2CCOCC2)cc1 (centres undefined)	.	.	.	.
COc1ccc(NC(=O)C2CCN(S(=O)(=O)c3ccc(Br)s3)CC2)cc1OC	.	.	.	.
COc1ccc(/C=C/C(=O)OCC(=O)c2c(C)[nH]c3ccccc23)cc1OC	.	.	.	.
COc1ccc(CCn2nnnc2C(C(C)C)N2CCN(c3ncccn3)CC2)cc1OC (centres undefined)	.	.	62	.
